Bioassay records (PubChem)
A selection: hits, their analogues and other compounds. The true share with any hit is near 4.2%.
MCF10A rerep: induces DNA re-replication in MCF 10a normal breast cells | MCF 10A DNA re-replication, Hoechst nuclear intensity, 48 h | Potency, µM (highest dose often 46.1 µM), inactives show top-dose activity, positive = re-replication, most hits filed as activators | 350,000 compounds, 2.9% hits | AID 624296; also: % of control where 0% means no effect; nearly all actives have a fitted effect of over 50% in size
a7 integrin act: activators of alpha7 integrin expression for muscular dystrophy | alpha7betagal myoblasts, beta-gal FDG fluorescence, 48 h | AID 624291 | Potency, µM (highest dose often 38.3 µM), without a hit: at the top dose activation, hits mostly activators | 350,000 compounds, 0.064% hits;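 also: 100% = response of the positive control SU9516; nearly all actives have a fitted effect of over 60% in size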
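Alpha7betagal+/- myoblasts (passage 13) were plated 16-24 hr, then exposed to compounds (1:260 dilution of DMSO stock) for 48 hours at 37C. After MPER lysis, β-galactosidase reporter activity was read as FDG fluorescence (ex 480/em 540) after 30 minutes.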
SW480 rereplic: induces DNA re-replication in SW480 colon adenocarcinoma cells. SW480 DNA re-replication, Hoechst DNA content imaging, 48 h. Potency, µM (highest dose often 46.1 µM), for the others: at the highest dose re-replication activation, hits mostly activators. 340,000 compounds, 1.8% hits; also: % of control where 0% means no effect; nearly all actives have a fitted effect of over 55% in size
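Cells (250 per well) received 23 nL compound or DMSO by pin tool and were kept 48 hr at 37 C, 5% CO2. Nuclei were then stained with Hoechst for 40 min and scanned for DNA content.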
AT treatment: candidate therapy for ataxia-telangiectasia; F2112 A-T fibroblasts, KAP-1 phosphorylation AlphaLISA; neocarzinostatin DNA damage 30 min before lysis; Potency, µM (top dose mostly 57.5 µM), inactives show at the top dose activation, usual class: activators; 320,000 compounds, 0.19% hits; also: % of control where 0% means no effect; nearly all actives have a fitted effect of over 45% in size
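hTERT-immortalized A-T patient fibroblasts (F2112), 500 cells/well in OPTI-MEM, 1% FBS, got compounds for 60 min, then NCS for 30 min at 37C. Lysates were then assayed for phospho-KAP-1 by AlphaLISA (anti-pKAP1 donor, anti-KAP1 acceptor beads), 6 hr at 25C.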
Mito fusion yeast: blocks mitochondrial division or promotes mitochondrial fusion | S. cerevisiae fusion-defective mutant growth rescue, CellTiterGlo 48 h | Potency, µM (series often up to 46.1 µM), for the others: at the highest dose growth rescue (activation), hits mostly activators | 320,000 compounds, 0.23% hits | AID 485298; also: % of control where 0% means no effect; nearly all actives have a fitted effect of over 45% in size
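S. cerevisiae fusion-defective temperature-sensitive mutants (e.g. fzo1-1, mgm1-5) grown 48 h at 37C in YPEG (ethanol/glycerol non-fermentable) medium with 23 nl compound per well; growth rescue read as CellTiterGlo luminescence.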
Numbers without * were called inactive; ? = inconclusive; . = not tested or not shown; [ ] = remark or other dose. Calls follow the shape of the dose curve; as a rule, active = well fitted activation curve with a large enough effect; inconclusive = small, poorly fitted or top-dose-only effect; inactive = no such curve, though single readings can be large or run the other way. Potency is read from the fitted curve at half-maximal effect.

SMILES | MCF10A rerep | a7 integrin act | SW480 rereplic | AT treatment | Mito fusion yeast
COC(=O)c1cc(Cl)c(NC(=O)/C=C/c2ccc(Cl)cc2Cl)cc1OC | 2.1µM* | 6%[7.66 µM] | 1% | 4% | -1%
Cc1cccc(NC(=S)NNC(=O)Cc2ccccc2)c1 | -1% | 5% | -106% | -3% | 1%
Cc1ccccc1CC1(CO)CCCN(C(=O)CCC(F)(F)F)C1 (stereo not given) | 3% | 13% | -4% | 2% | 0%
CN(Cc1cn(C)nc1-c1ccc(Oc2ccccc2)cc1)Cc1cnc2ccccn12 | 23µM* | 0% | -3% | 3% | -2%
CSc1nc(N(C)NC(=O)c2ccc(F)cc2)c2ccccc2n1 | 1.8µM* | -3% | 2.3µM* | -7% | -2%
NNC(=O)c1cc2cc(Oc3ccccc3)ccc2[nH]1 | ? | 8% | 5.8µM* | 0% | 7%
O=C(COC(=O)c1cnc(Cl)c(Cl)c1)NC1CCCC1 | . | -18% | . | . | .
CCCCNC(=O)NNC(=O)c1cc(C)on1 | -4% | -6% | -3% | -9% | 2%
Cn1ncc(C(=O)N=S(C)(=O)c2ccccc2)c1[N+](=O)[O-] (stereo not given) | 0% | -21% | -16% | -1% | 1%
COc1cccc(NC(=S)NC(=O)/C=C/c2ccc(F)cc2)c1 | -3% | 0% | ? | 10% | -12%
CC(C)C(Cl)=NOC(=O)Nc1ccc(F)cc1 | 3.3µM* | -51% | ? | . | .
Cc1ccccc1NS(=O)(=O)c1ccc(C(=O)NNC(=O)c2ccccc2O)cc1 | 5% | 0% | 15µM* | -14% | 4%
Clc1cccc(Cl)c1C1Nc2cccc3cccc(c23)N1 | 18µM* | -7% | ? | -1% | -16%
CCOc1ccccc1NC(=O)c1cc(SC)ccc1Cl | ? | 12% | 18µM* | 12% | 11%
CC[n+]1c(/C=C/C=C2/N(C)c3ccccc3C2(C)C)sc2ccccc21 | . | . | . | . | -40%
O=c1c2c3c(sc2n(CCN2CCCCC2)c(=O)n1Cc1ccco1)CCCCC3 | 13µM* | 5% | ? | -1% | -2%
Cc1cc([N+](=O)[O-])c2ccccc2c1NS(=O)(=O)c1ccccc1 | ? | -2% | 2% | . | .
C=CCOC(=O)C1=C(C)NC(=S)NC1/C=C/c1ccccc1 (stereo not given) | -5% | -20% | 15µM* | 3% | -2%
CN(C/C=C/c1ccccc1)Cc1cccc2ccccc12 | 13% | . | -6% | 40µM* | .
O=C(O)c1ccc(N2C(=O)c3ccccc3C2=O)cc1[N+](=O)[O-] | . | 2% | . | . | .
Cc1cccc(C(=O)O/N=C(\N)Cc2ccc([N+](=O)[O-])cc2)c1 | 19% | 1% | -3%[9.22 µM] | 2% | -18%
CC(C)(C)n1nc2c(c1NC(=O)COc1ccc(F)cc1)CS(=O)(=O)C2 | 1% | 29% | 12% | 6% | 1%
COc1ccc(-n2ncc(Cl)c(Cl)c2=O)cc1 | 0.82µM* | -68% | 3% | -9% | 5%
CN=C1S/C(=C\c2ccc(SC)cc2)C(=O)N1C | 2% | 7% | 5% | -6% | 23%
CCNc1ccc(Br)cc(C(=O)/C=C/c2ccc3c(c2)OCO3)c1=O | 18µM* | -46% | ? | -2% | 0%
SMILES | MCF10A rerep | a7 integrin act | SW480 rereplic | AT treatment | Mito fusion yeast
N#C/C(=C/c1ccc(-c2ccc(S(N)(=O)=O)cc2)o1)c1nc2ccccc2s1 | 3.7µM* | -10% | 10µM* | 1% | 6%
NC(=O)COC(=O)c1c2c(nc3ccccc13)CCCC2 | 19% | 1% | -15% | -1% | -5%
Cc1cc(NC(=O)C2CC(=O)N(c3ccc(F)cc3)C2)no1 (stereo not given) | -2% | -2% | -14% | 5% | -2%
NC(=O)NC(c1ccc(Cl)cc1)c1ccccc1Cl (stereo not given) | 4% | 2% | -5% | 4% | -2%
C/C(=N/OCC(=O)Nc1ccccc1)c1cccs1 | -1% | 7% | -5% | 4% | -1%
O=C1c2ccccc2NC(c2cccc(F)c2)N1Cc1ccccc1 (stereo not given) | 21µM* | 7% | ? | -3% | 22%
Cn1nnnc1Sc1ncnc2scc(-c3ccc(F)cc3)c12 | ? | -38% | 10µM* | 5% | 0.79µM*
CC(C)c1ccc(-n2c(-c3ccccc3)c[n+]3c2CCc2ccccc2-3)cc1 | ? | ? | 0% | 5% | -14%
O=C(CSc1ccc2nnc(-c3cccnc3)n2n1)Nc1ccccc1F | . | 7% | . | . | .
O=C(/C=N/O)NCc1cccnc1 | 15µM* | -23% | 13µM* | 0% | 8%
COc1ccc(CNC(=O)Nc2ccc(OC)cc2)cc1 | 18µM* | 14% | ? | -4% | -1%
C=C(C)COc1ccc(-c2[nH]ncc2Oc2ccccc2OC)c(O)c1 | 15% | -50% | 16% | . | 7%
Cc1cccc(/C=N/NC(=O)c2cc3c(s2)-c2ccccc2CC3)c1 | ? | -18% | ? | 12% | 11µM*
C/C(=N\NC(=O)C12CCC(C)(C(=O)O1)C2(C)C)c1ccccc1O (stereo not given) | ? | 2% | 3.7µM* | -4% | -4%
CCOC(=O)c1[nH]c2c(c1C)C(=O)CC(c1ccco1)C2 (stereo not given) | 9.2µM* | ? | 0.18µM* | 10% | 6%
Oc1ccc(CCNc2ncnc3ccc(Cl)cc23)cc1 | 8.2µM* | . | -62% | 1% | 3%
Cn1ccc2cc(-c3ccc4ncnc(NCc5cccnc5)c4c3)ccc21 | . | . | . | 8% | -14%
CC(=O)CSc1nnc2c3ccccc3nc(C(C)(C)C)n12 | ? | 6% | ? | 3% | 1%
CN(C(=O)CSc1nc(N)c2c3c(sc2n1)CSC(C)(C)C3)c1ccccc1 | 8.2µM* | -12% | 1% | 3% | 10%
CCOc1ccc(C(=O)Cc2cc(OC)c(OC)cc2[N+](=O)[O-])cc1 | 4.6µM* | 0% | 5.8µM* | 1% | 0%
CCCC1=NN2C(=N)/C(=C\c3cc(C)n(-c4cccc(C)c4)c3C)C(=O)N=C2S1 | ? | 17% | -3% | 5% | -1%
COc1cc(Cl)c(C)cc1NC(=O)CCN1C(=O)NC(C)(C)C1=O | 21% | -25% | ? | 7% | 1%
CN1C[C@@H]2[C@@H]3C(=O)N(C)C(=O)[C@@H]3[C@](C)(C1=O)N2C(=O)c1ccc(F)cc1 | -84% | -40% | 2% | . | .
O=C(O)/C=C/C(=O)Nc1ccc(S(=O)(=O)N2CCCC2)cc1 | -1% | 3% | -2% | 12% | -5%
